SARS PLP yeast = blocks SARS-CoV papain-like protease in a yeast assay; S. cerevisiae expressing SARS-CoV PLpro, growth rescue; Potency, µM (doses to about 32.9 µM), hits mostly activators; hit rate 0.19% among 330,000; also: nearly all actives have a fitted effect of over 55% in size
Cycloheximide cs = affects cycloheximide protein synthesis inhibition readout, counter-screen; cell reporter, cycloheximide protein synthesis inhibition counterscreen; max response, %; hit rate 12% among 300,000; AID 2314; in the data active = max response mostly above about 13%, no sharp cut-off; inactive = mostly below about 14%; also: read at 38.3 µM for the half of the compounds with a filed dose
Shiga inhibitor = Shiga toxin inhibition | Vero cells, Shiga toxin protein synthesis inhibition reporter | inhibition, % at 38.7 µM | hit rate 9.2% among 290,000 | AID 2315; in the data active = inhibition mostly above about 28%, no sharp cut-off; inactive = mostly below about 43%
NS1 function inh = blocks influenza NS1 protein function. AID 2326. hit rate 0.4% among 270,000. Potency, µM (series often up to 46.1 µM); also: actives are rising curves; nearly all actives have a fitted effect of over 50% in size
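A cell-based growth assay was used: compounds that relieve NS1-induced slow growth of budding yeast raise OD600. Assay medium was yeast nitrogen base with ammonium sulphate and -URA supplement, pH 6.0, with 2% galactose.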
Pf growth 96h = P. falciparum growth inhibition at 96 hour, primary screen for plastid delayed-death inhibitors; Potency, µM (doses to about 28.7 µM), usual class: inhibitors; hit rate 6.9% among 320,000; P. falciparum luciferase reporter growth, 96 h; active = well fitted inhibition curve with a large enough effect; inconclusive = small, poorly fitted or top-dose-only effect, or another doubt; inactive = no such curve, though single readings can be large or run the other way
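P. falciparum expressing integrated firefly luciferase grown in erythrocytes (2% hematocrit, 0.05% parasitemia final) with compounds for 96 hours at 37 C, 5% CO2. Growth inhibition read as loss of luminescence after adding luciferase detection reagent.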
Pf growth 48h = P. falciparum growth inhibition at 48 hours (one generation); P. falciparum luciferase growth in erythrocytes, 48 h; Potency, µM (highest dose often 28.7 µM), most hits filed as inhibitors; hit rate 5.9% among 310,000; active = well fitted inhibition curve with a large enough effect; inconclusive = small, poorly fitted or top-dose-only effect, or another doubt; inactive = no such curve, though single readings can be large or run the other way
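Cell-based growth assay: transgenic P. falciparum expressing firefly luciferase, cultured in red cells within RPMI 1640 containing 0.5% w/v Albumax, 24 mM bicarbonate and gentamycin. A drop in luciferase activity indicates inhibition.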
Of the large screens only hits and unclear results are named; the others gave an inactive call. Hits are enriched below; roughly 21% of the tested compounds scored in any of these assays. Unless noted, calls follow the shape of the full dose curve.

CCCOC(=O)c1ccc(S(N)(=O)=O)o1	Pf growth 96h 7.4µM
Cc1cc(C)n2c(SCCC(C)C)nnc2n1	Cycloheximide cs 18.7, NS1 function inh inconclusive, Pf growth 96h inconclusive
COc1cccc(CNC(=O)Cc2ccc(-n3c(=O)[nH]c4ccccc4c3=O)cc2)c1	none
COc1ccc(C2/C(=C(\O)c3ccc4c(c3)OCCO4)C(=O)C(=O)N2CCCN(C)C)cc1 (centres undefined)	none
O=C(NCC(=O)N(Cc1ccccc1)C(C(=O)NC1CCCC1)c1ccncc1)c1ccco1 (centres undefined)	Cycloheximide cs 20.4, Pf growth 96h inconclusive, Pf growth 48h inconclusive
Cc1ccccc1-n1c(C)nnc1SCc1cc(=O)oc2ccc3ccccc3c12	Pf growth 96h 15µM
O=C(O)c1ccc(CNCc2ccccc2)cc1	none (no result: SARS PLP yeast, Cycloheximide cs, Shiga inhibitor, Pf growth 96h, Pf growth 48h)
CC(C)(C)c1nnc(NC(=S)Nc2ccccc2)s1	Cycloheximide cs 37, Shiga inhibitor 115
Cc1ccc(NC(=O)c2cccc(C(=O)OC(C)C)n2)c(Br)c1	Cycloheximide cs 23, Shiga inhibitor 75, Pf growth 96h inconclusive (no result: NS1 function inh)
O=C(Nc1nnc(SCC(=O)N2CCCCC2)s1)c1c(F)cccc1F	none
C=CCc1c(OC)ccc2c1c(S(=O)(=O)c1ccc(C)cc1)cn2COC	Pf growth 96h inconclusive, Pf growth 48h inconclusive
Cc1ccc(OCC(=O)Nc2ccc(N3CCN(C(=O)c4ccc(C)cc4)CC3)cc2)cc1	none
COc1ccc(-c2ccc(C(C)=O)cc2)cc1C1C2C=CCCC2(C)C(=O)N1Cc1ccccc1 (centres undefined)	none (no result: SARS PLP yeast, NS1 function inh, Pf growth 96h, Pf growth 48h)
COCCn1c(C)cc(C(=O)COc2ccc(C)nc2[N+](=O)[O-])c1C	none
CC1(C)CC(=O)C(C(N)=NC(=O)c2ccc([N+](=O)[O-])cc2)=C(O)C1	Cycloheximide cs 18 (no result: NS1 function inh)
Cc1ccc(S(=O)(=O)N2CCOCC2)cc1C(=O)Nc1nc(-c2cccnc2)cs1	Pf growth 48h 9.28µM
O=C(NCC(=O)N(Cc1ccccc1)C(C(=O)NC1CCCC1)c1ccco1)c1ccco1 (centres undefined)	Pf growth 96h 5.22µM
CCN1CCN(C(=S)NC(C)c2ccccc2)CC1 (centres undefined)	NS1 function inh inconclusive, Pf growth 96h 3.7µM
O=C(Cn1nc(Cc2cccnc2)c2ccccc2c1=O)Nc1cccnc1Cl	Pf growth 48h inconclusive (no result: NS1 function inh)
COc1cc(NC(=O)c2noc(C)c2[N+](=O)[O-])c(OC)cc1Cl	Pf growth 96h inconclusive
COc1ccc(-c2noc(CCC(=O)N3CCN(c4cccc(Cl)c4)CC3)n2)cc1	none (no result: Cycloheximide cs, Shiga inhibitor, NS1 function inh, Pf growth 96h, Pf growth 48h)
CCn1c(O)c(/C=C/C=C/C=Nc2ccccc2)sc1=S	none
COc1cccc(-c2c(C#N)c(N)nc3c2c(C)nn3-c2ccccc2)c1O	Pf growth 96h 0.522µM, Pf growth 48h 0.37µM
Cc1c(NC(=O)CCCCCN2C(=O)C3C4C=CC(C4)C3C2=O)c(=O)n(-c2ccccc2)n1C (centres undefined)	Pf growth 96h 9.3µM
Brc1ccc(/C=N/Nc2ccc3ccccc3n2)cc1	Cycloheximide cs 55, Shiga inhibitor 120, Pf growth 96h inconclusive
CC(C)(C)C(=O)/C=C/c1ccc(Oc2ccccc2)cc1	Cycloheximide cs 50, Shiga inhibitor 120
CCOC(=O)C(CC)n1nc(C)n2c(cc3occc32)c1=O (centres undefined)	none (no result: Pf growth 96h)
CCOC(=O)N1CCC(NC(=O)c2ccc(CS(=O)c3cccc(Cl)c3)o2)CC1 (centres undefined)	Pf growth 96h 9.28µM
COc1ccc(Cl)cc1NC(=O)CN(C)C(=O)c1cc2c(F)cccc2s1	Pf growth 96h inconclusive, Pf growth 48h 7.38µM (no result: Cycloheximide cs, Shiga inhibitor, NS1 function inh)
CCOC(=O)c1ccc(N2CCN(c3ccccc3F)CC2)c(NC(=O)Nc2ccccc2)c1	NS1 function inh inconclusive, Pf growth 96h inconclusive, Pf growth 48h 13µM
COc1cc(/C=C/C(=O)O)cc(S(=O)(=O)N2CCc3ccccc32)c1OC	Pf growth 96h inconclusive
COc1cccc(NC(=O)C(C)Sc2nnc(C3CC3)n2C2CC2)c1 (centres undefined)	Pf growth 48h inconclusive (no result: Cycloheximide cs, Shiga inhibitor, NS1 function inh)
COc1ccc(-c2nc(CS(=O)CC(=O)NC3CCC(C)CC3)c(C)o2)cc1OC (centres undefined)	Cycloheximide cs 33, Shiga inhibitor 60
CS(=O)(=O)C1=NSC2=NC(=O)/C(=C\c3ccc(OS(=O)(=O)c4ccccc4)cc3)C(=N)N21	Cycloheximide cs 16, Shiga inhibitor 34, Pf growth 96h inconclusive
O=C1O/C(=C/C(=O)N2CCOCC2)c2ccccc21	none
Cc1cccc(-c2nc3c(c(SCC(=O)N4CCOCC4)n2)COC(C)(C)C3)c1	Pf growth 96h 12µM, Pf growth 48h inconclusive
CCn1cc(/C=N\NC(=O)c2ccccc2Cl)cn1	none
Cc1ccc(C(=O)Nc2ccc(Cl)cc2C)c(Cl)c1	Cycloheximide cs 27, Shiga inhibitor 100 (no result: NS1 function inh)
O=C(c1ccc(C(F)(F)F)cc1)C1CCCN(C(=O)Cn2cncn2)C1 (centres undefined)	none
O=C(NCC1CCCN1S(=O)(=O)c1cccs1)C(=O)Nc1ccc(F)cc1F (centres undefined)	none (no result: Cycloheximide cs, Shiga inhibitor, NS1 function inh)
Cc1nc2ccc(NC(=O)CSc3ccccc3)cc2s1	none (no result: Cycloheximide cs, Shiga inhibitor, NS1 function inh, Pf growth 96h, Pf growth 48h)
Cc1ccc2c(c1)N(CC(=O)NC1CCC(C)CC1)C(=O)c1cccnc1O2 (centres undefined)	Pf growth 96h inconclusive, Pf growth 48h inconclusive
COc1ccc(CNc2nc(SCC(=O)NCc3ccco3)nc3ccccc23)cc1	Pf growth 48h 9.28µM
N#Cc1ccc(C(=O)Nc2ccc3ccccc3c2)cc1	Cycloheximide cs 26, Shiga inhibitor 103
Cc1cc(C)nc(SCCc2cccc[n+]2C)n1	none (no result: SARS PLP yeast, Cycloheximide cs, Shiga inhibitor, Pf growth 96h, Pf growth 48h)
CCCCOc1ccc(C2/C(=C(\O)c3ccc4c(c3)OCCO4)C(=O)C(=O)N2CCCN2CCOCC2)cc1 (centres undefined)	Pf growth 96h inconclusive
COc1ccc(C(=O)COc2ccc(C)cc2NC(C)=O)cc1	Cycloheximide cs 48.7, Shiga inhibitor 96.4
CN1CCN(c2ccccc2NC(=O)COc2ccc(Br)cc2)CC1	Pf growth 96h 1.85µM (no result: Pf growth 48h)
COC/C=C/c1cc(F)c(S(=O)(=O)N2CCN(S(=O)(=O)c3ccc4c(c3)OCCO4)CC2)cc1F	none (no result: SARS PLP yeast, NS1 function inh, Pf growth 96h, Pf growth 48h)
N#CC(Cc1ccc(OC(F)F)cc1)c1nc2ccccc2[nH]1 (centres undefined)	Cycloheximide cs 26, Shiga inhibitor 66
CCOC(=O)CC(/C(C)=N\O)c1ccccc1 (centres undefined)	none
CCCN(C(=O)c1cc(S(=O)(=O)N2CCCCCC2)ccc1OC)C1CCS(=O)(=O)C1 (centres undefined)	Pf growth 48h inconclusive (no result: Cycloheximide cs, Shiga inhibitor, NS1 function inh)
CC(=O)Nc1ccc(C(=O)OCC(=O)c2ccc(F)cc2)cc1	Cycloheximide cs 25, Shiga inhibitor 34
Cc1cc(C)n(C(=O)CNC(=O)C2COc3ccccc3O2)n1 (centres undefined)	none
CCOC(=O)C(=O)NCC(c1cccs1)S(=O)(=O)c1ccc(F)cc1 (centres undefined)	Pf growth 96h 12µM, Pf growth 48h inconclusive (no result: SARS PLP yeast, Cycloheximide cs, Shiga inhibitor, NS1 function inh)
C=CCN1CC(C(=O)N2CCC(Cc3ccc(Cl)cc3)(C(=O)OCC)CC2)CC1=O (centres undefined)	Pf growth 48h inconclusive
CCOc1cc(/C=C(/C#N)c2nc3ccccc3[nH]2)ccc1Oc1ccc([N+](=O)[O-])cn1	Cycloheximide cs 11, Pf growth 96h 2.3µM, Pf growth 48h inconclusive
O=C1C(=O)N(CCCN2CCOCC2)C(c2ccccn2)/C1=C(\O)c1ccc2c(c1)OCCO2 (centres undefined)	none (no result: SARS PLP yeast, Cycloheximide cs, Shiga inhibitor, Pf growth 96h, Pf growth 48h)
CCCCc1ccc(S(=O)(=O)NC2CCS(=O)(=O)C2)cc1 (centres undefined)	none
CCc1c(C(C)O)oc2ccc3c(C)cc(=O)oc3c12 (centres undefined)	Pf growth 48h inconclusive
Cc1ccc(C(=O)NCCN2C3=NC[C@H](C(C)C)N3C[C@H]2Cc2ccc(O)cc2)cc1Br	Pf growth 96h 2.6µM, Pf growth 48h 4.7µM
Cc1ccc(O)c(C(=O)c2cnc3c(c2)c(=O)n(C)c(=O)n3C)c1	Pf growth 96h 10µM, Pf growth 48h inconclusive
CCc1noc(C)c1C(=O)Nc1nnc(C(CC)CC)s1	Pf growth 48h inconclusive (no result: Cycloheximide cs, Shiga inhibitor, NS1 function inh)
CCN(CC(=O)NCC1CCCO1)S(=O)(=O)c1ccc(Cl)cc1 (centres undefined)	Pf growth 96h inconclusive

Assay outcomes deposited in PubChem by National Center for Advancing Translational Sciences (NCATS).
